{"source": "PubChem BioAssay AID504832", "about": "(National Center for Advancing Translational Sciences (NCATS), 2011)", "note": "Out of some 310,000 compounds screened, about 18,000 (5.8%) were called active. Not shown: some 22% with an inconclusive outcome. The list comes from a sample in which actives are over-represented; it also holds similar structures and randomly drawn compounds. Unmarked numbers belong to inactive results. Calls follow the shape of the dose curve; as a rule, active = well fitted inhibition curve with a large enough effect; inconclusive = small, poorly fitted or top-dose-only effect, or another doubt; inactive = no such curve, though single readings can be large or run the other way. % is scaled to controls: 0 for no effect and ±100 for the full control effect; potency is read from the fitted curve at half-maximal effect.", "data": [{"assay": "Primary qHTS for delayed death inhibitors of the malarial parasite plastid, 48 hour incubation", "conditions": "P. falciparum luciferase growth in erythrocytes; series mostly up to 28.7 µM; activity change, negative = inhibition: at the top concentration", "method_in_brief": "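Read-out is firefly luciferase luminescence from an integrated reporter in P. falciparum, so falling signal marks reduced parasite growth. Infected erythrocytes were at 2% hematocrit and 0.1% parasitemia (final) in Albumax-supplemented RPMI 1640.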", "units": {"activity change, negative = inhibition": "%"}, "values": [{"smiles": "COc1cccc(CNC(=O)C2CCCN(S(=O)(=O)N3CC(C)CC(C)C3)C2)c1", "note": "(centres undefined)", "activity change, negative = inhibition": -1.35}, {"smiles": "CC(=O)Nc1ccc(NC(=O)C(NS(=O)(=O)c2ccc3c(c2)OCCO3)C(C)C)cc1", "note": "(centres undefined)", "activity change, negative = inhibition": -15.4}, {"smiles": "CC(=O)Nc1ccc(NC(=O)CSc2nnc(C3CC3)n2-c2ccccc2)cc1", "activity change, negative = inhibition": -3.28}, {"smiles": "O=C(Nc1nnc(S(=O)(=O)N2CCOCC2)s1)c1cccc(Br)c1", "activity change, negative = inhibition": -13.8}, {"smiles": "CCCNC(=O)c1ccc(N2CCC3(CC2)CC(c2ccc(Cl)cc2)=NO3)c([N+](=O)[O-])c1", "activity change, negative = inhibition": -27.8}, {"smiles": "CC(CN1CCOCC1)c1ccccc1", "note": "(centres undefined)", "activity change, negative = inhibition": -5.89}, {"smiles": "Cc1cc(C)c(C#N)c(SCc2ccccc2C(=O)O)n1", "activity change, negative = inhibition": 31.1}, {"smiles": "CCC(=O)Nc1cc(C(F)(F)F)ccc1N1CCCC1", "activity change, negative = inhibition": 22.6}, {"smiles": "Cc1cc(OCCCN2CCN(Cc3ccccc3)CC2)ccc1[N+](=O)[O-]", "activity change, negative = inhibition": 7.77}, {"smiles": "O=C(c1cc(COc2ccc(F)c(F)c2)on1)N1CCOCC1", "activity change, negative = inhibition": 52.7}, {"smiles": "COc1ccc(C(CCNCc2ccccc2F)c2ccc(F)cc2)cc1", "note": "(centres undefined)", "Potency": "7.38 µM (active)"}, {"smiles": "O=C(N/N=C/c1c[nH]c2ccccc12)c1ccccc1O", "activity change, negative = inhibition": -19.7}, {"smiles": "COc1cc(/C=N/NC(=O)c2ccccc2)ccc1OS(=O)(=O)c1ccccc1", "Potency": "10.4 µM (active)"}, {"smiles": "COc1ccc2nc(SCc3ccccc3)nc(C)c2c1", "activity change, negative = inhibition": 255}, {"smiles": "O=C(Nc1ccc(CN2CCOCC2)cc1)c1cc(Cl)ccc1Cl", "activity change, negative = inhibition": -23.4}, {"smiles": "CC(=O)Nc1ccc(NC(=O)CSC2=NS(=O)(=O)c3ccccc3N2)cc1", "activity change, negative = inhibition": 1.84}, {"smiles": "Cc1cc(F)ccc1S(=O)(=O)Nc1ccc(C(=O)N(C)Cc2ccco2)cc1", "activity change, negative = inhibition": -12.8}, {"smiles": "c1ccc2c(NCC3CCCO3)nc(-c3ccncc3)nc2c1", "note": "(centres undefined)", "Potency": "13.1 µM (active)"}, {"smiles": "CCOc1ccc(NC(=O)CSc2nc3ccccc3c(=O)n2Cc2cccs2)cc1", "activity change, negative = inhibition": 0.231}, {"smiles": "Cc1ccc(C)c(NC(=O)C2CCCN2C(=O)OC(C)(C)C)c1", "note": "(centres undefined)", "activity change, negative = inhibition": 22.4}, {"smiles": "COc1cc(C(=O)NCC(=O)N2CC=C(c3ccccc3)CC2)cc(OC)c1OC", "activity change, negative = inhibition": -16.5}, {"smiles": "Oc1ccc2ccccc2c1N=Nc1nccs1", "Potency": "13.1 µM (active)"}, {"smiles": "O=C(Nc1ccc(S(=O)(=O)Nc2ccccn2)cc1)c1ccccc1", "activity change, negative = inhibition": 16.3}, {"smiles": "O=C(Cc1ccc([N+](=O)[O-])cc1)Nc1ccc(C(=O)N2CCOCC2)cc1", "activity change, negative = inhibition": 13.9}, {"smiles": "CC(=O)N1CCc2c(sc(NC(=O)CCS(=O)(=O)c3ccccc3)c2C#N)C1", "activity change, negative = inhibition": 2.73}, {"smiles": "COc1cccc(NC(=O)c2nn(-c3ccc(OC)cc3OC)c(=O)c3ccccc23)c1", "activity change, negative = inhibition": 21.4}, {"smiles": "COc1ccc(C2=NN(C(=O)c3ccccc3C(=O)O)C(c3ccccc3O)C2)cc1", "note": "(centres undefined)", "activity change, negative = inhibition": 8.81}, {"smiles": "Cc1cnc(NC(=O)c2ccc(Cl)nc2)s1", "activity change, negative = inhibition": -10.1}, {"smiles": "CC(=O)c1ccccc1NC(=O)C1CC(=O)N(c2ccc3c(c2)OCCO3)C1", "note": "(centres undefined)", "activity change, negative = inhibition": -4.46}, {"smiles": "N#Cc1c(NC(=O)CCCN2C(=O)c3ccccc3C2=O)oc(-c2ccccc2)c1-c1ccccc1", "activity change, negative = inhibition": 11.4}, {"smiles": "CSc1ccc(CNCCN2CCOCC2)cc1", "activity change, negative = inhibition": -1.58}, {"smiles": "COc1ccc(C(=O)Nc2ccc(S(=O)(=O)NC(C)C)cc2)cc1", "activity change, negative = inhibition": -6.62}, {"smiles": "CC(C)C(NS(=O)(=O)c1cccs1)C(=O)Nc1nc(C(C)(C)C)cs1", "note": "(centres undefined)", "Potency": "11.7 µM (active)"}, {"smiles": "Cc1c(-c2nn(C)c(=O)c3ccccc23)oc2ccc(F)cc2c1=O", "Potency": "2.62 µM (active)"}, {"smiles": "O=C(Cc1ccccc1)Nc1ccc(C(=O)Nc2ccccc2C(=O)O)cc1", "activity change, negative = inhibition": -11.1}, {"smiles": "COc1ccc(CS(=O)/C(Cl)=C(/Cl)C(=O)Nc2ccc(OC)nc2)cc1", "note": "(centres undefined)", "Potency": "9.28 µM (active)"}, {"smiles": "CC1CCCCC1NC(=O)CCS(=O)(=O)c1ccc2c(c1)NC(=O)CO2", "note": "(centres undefined)", "activity change, negative = inhibition": 9.15}, {"smiles": "O=C(CSc1nc(Nc2ccccc2)nc(N2CCOCC2)n1)Nc1cc(Cl)ccc1O", "Potency": "1.17 µM (active)"}, {"smiles": "CCc1ccc2nc(N(CCCN(C)C)C(=O)c3ccc4c(c3)OCCO4)sc2c1", "Potency": "3.29 µM (active)"}, {"smiles": "CNc1nc(Nc2ccc(C)c(Cl)c2)nc(N)c1[N+](=O)[O-]", "activity change, negative = inhibition": 200}, {"smiles": "O=C1c2ccccc2NC(c2ccc(-c3cccc(Cl)c3)o2)N1O", "note": "(centres undefined)", "activity change, negative = inhibition": 89.3}, {"smiles": "COc1ccc(NC(=O)CSc2ccc(-c3ccco3)nn2)c(OC)c1", "activity change, negative = inhibition": -14.8}, {"smiles": "Cc1n[nH]c(=O)c2c1nnn2Cc1ccc(F)cc1", "activity change, negative = inhibition": 19.1}, {"smiles": "CCc1cccc(NC(=O)CCC(=O)O)c1", "activity change, negative = inhibition": 2.01}, {"smiles": "COc1ccc2c(c1)SC(C)CC2=O", "note": "(centres undefined)", "activity change, negative = inhibition": 10.2}, {"smiles": "FC(F)(F)Oc1ccc(NC(=S)NCc2ccccc2)cc1", "activity change, negative = inhibition": 16.6}, {"smiles": "Cc1ccccc1N1CCN(C2CCCN(C(=O)c3cn4c(C)cccc4n3)C2)CC1", "note": "(centres undefined)", "activity change, negative = inhibition": -29}, {"smiles": "CC(C)N(Cc1nnc(-c2ccccc2Br)o1)C(=O)c1cc(Cl)nc2ccccc12", "Potency": "9.28 µM (active)"}, {"smiles": "Cc1cccc(NC(=O)c2cc(S(=O)(=O)N3CCC4(CC3)OCCO4)ccc2F)c1", "activity change, negative = inhibition": 3.22}]}]}
